TbPYK inhibitor: qHTS of Trypanosoma Brucei Inhibitors; pyruvate kinase (Trypanosoma brucei), Q57TT1; TbPYK enzyme, Kinase-Glo Plus ATP luminescence, 45 min; Potency, µM (titrated, usually from 76.8 µM), for the others: at the highest dose activity, negative = inhibition, actives largely listed as inhibitors; actives 0.12% (n = 410,000); AID 624173, 2012; also: potency is read from the fitted curve at half-maximal effect; nearly all actives have a fitted effect of over 50% in size
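Enzyme and substrate buffer are dispensed first and compound is pin-transferred. ADP at 130 uM final then starts the reaction, which runs 45 min at room temperature. Detection reagent is added for 10 min before luminescence is imaged.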
VACV mCherry inh: qHTS for Stage-Specific Inhibitors of Vaccinia Orthopoxvirus: mCherry Reporter Primary qHTS. Vaccinia virus mCherry reporter infection, fluorescence. Potency, µM (highest dose often 36.5 µM), inactives show top-dose activity change, negative = inhibition, actives largely listed as inhibitors. actives 0.63% (n = 310,000). AID 720579, 2013; calls by dose curve; tested in A549 cells; also: potency is read from the fitted curve at half-maximal effect; nearly all actives have a fitted effect of over 35% in size
LmPK inhibitor: qHTS Assay for Inhibitors of Leishmania Mexicana Pyruvate Kinase (LmPK); purified LmPK, Kinase-Glo ATP luminescence, 1 h; Potency, µM (top dose mostly 57.5 µM), for inactives: at the top dose activity change, negative = inhibition, usual class: inhibitors; actives 0.37% (n = 290,000); also: potency is read from the fitted curve at half-maximal effect
Target sequence (Q27686 whole entry, looked up): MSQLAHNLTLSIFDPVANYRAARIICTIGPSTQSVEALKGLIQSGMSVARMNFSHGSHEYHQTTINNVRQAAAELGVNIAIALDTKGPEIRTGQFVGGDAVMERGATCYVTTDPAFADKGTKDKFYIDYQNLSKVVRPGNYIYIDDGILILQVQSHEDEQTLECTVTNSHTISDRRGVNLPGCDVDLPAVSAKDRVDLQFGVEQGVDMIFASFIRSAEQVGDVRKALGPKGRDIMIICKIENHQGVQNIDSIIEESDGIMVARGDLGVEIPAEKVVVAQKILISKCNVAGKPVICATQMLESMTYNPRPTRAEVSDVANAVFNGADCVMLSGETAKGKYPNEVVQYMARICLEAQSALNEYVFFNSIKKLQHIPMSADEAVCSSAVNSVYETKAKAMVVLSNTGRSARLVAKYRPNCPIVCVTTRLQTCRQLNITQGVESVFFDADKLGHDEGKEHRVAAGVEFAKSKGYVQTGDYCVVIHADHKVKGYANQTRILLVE
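Kinase-Glo luminescence read after 1 h RT reaction of 0.1 nM LmPK with 0.5 mM PEP and 0.1 mM ADP. Activity scaled between uninhibited and enzyme-free controls.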
Vaccinia Venus: qHTS for Stage-Specific Inhibitors of Vaccinia Orthopoxvirus: Venus Reporter Primary qHTS; Vaccinia virus Venus reporter expression, fluorescence; Potency, µM (highest dose often 36.5 µM), without a hit: at the top dose activity change, negative = inhibition, most hits filed as inhibitors; actives 0.46% (n = 330,000); calls by dose curve; tested in A549 cells; also: potency is read from the fitted curve at half-maximal effect; nearly all actives have a fitted effect of over 30% in size
HCMV inh: qHTS Assay for inhibitors of the human cytomegalovirus (HCMV); actives 4.5% (n = 410,000); AID 1259415, 2018; HFF cells, HCMV-luciferase reporter, 72 h; hits give low values; activity change, negative = inhibition, % at 57.5 µM; in the data active = activity change below about -60%; inconclusive = no clear call, values can overlap the other calls; inactive = above about -39%
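Compounds were evaluated in HFFs infected with an HCMV luciferase reporter virus (MOI 1 PFU/cell). Luciferase in lysates collected 72 h post infection served as the replication measure.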
* marks the source's active call; other numbers are inactive results; i = inactive; ? = inconclusive; · = no result given; + = active, no number; ! = not confirmed by another sample; [ ] = another dose, or the depositor's remark. Shown are actives, neighbours in structure and some others; about 5% of the full set was active somewhere. Unless noted, calls follow the shape of the dose curve; as a rule, active = well fitted curve in the direction sought with a large enough effect; inconclusive = small, poorly fitted or top-dose-only effect, or another doubt; inactive = no such curve, though single readings can be large; an effect the other way counts as inactive or inconclusive. % is scaled to controls: 0 for no effect and ±100 for the full control effect.

SMILES	TbPYK inhibitor	VACV mCherry inh	LmPK inhibitor	Vaccinia Venus	HCMV inh
COc1cccc(C2CNC3(CCCC(C)C3)c3[nH]c4ccccc4c32)c1OC (stereo not given)	4%	·	-1%	·	-65*
CN(C)CCCNC(=O)C[C@H]1C[C@H](C(=O)N2CCCCC2)[C@@]2(CCc3ccccc3)c3[nH]c4ccc(Cl)cc4c3CCN2C1=O	-14%	13µM*	·	14µM*	13
COc1ccc2[nH]cc(/C=C/c3cc[n+](C)cc3)c2c1	-29%	·	2%	·	-92*
COc1cc(C(=O)N/N=C/c2ccsc2C)cc(OC)c1OC	-13%	?	0%	?	-79*
COc1ccc(C(CNC(=S)NCc2ccccc2)N2CCCC2)cc1 (stereo not given)	0%	i	-4%	-5%	-36
Cc1ccc(C)c(NC2=NS(=O)(=O)c3ccccc32)c1	7%	-11%	-3%	-8%	?
COc1cc(C(=S)N2CCOCC2)ccc1OS(=O)(=O)c1ccc(NC(C)=O)cc1	-6%	i	5%	-1%	-73*
CC(C)(NC(=O)c1ccccc1)c1nc2ccccc2s1	?	?	·	-6%	41
O=C(NCc1n[nH]c(=S)n1-c1cccc(Cl)c1)c1ccc(S(=O)(=O)N2CCCC2)cc1	?	·	0%	·	-12
CCCCNc1ccc(-c2nc(-c3ccccc3)no2)cc1[N+](=O)[O-]	-10%	-6%	·	4%	30
CCN1CCN(CCCNC(=O)c2ccc(/C=C3/Sc4ccccc4N(Cc4ccccc4F)C3=O)cc2)CC1	4%	·	2%	·	?
O=C(Nc1nc(-c2ccccn2)cs1)Nc1ccc(F)cc1F	-21%	4µM*	-5%	?	?
Cc1cc(=O)[nH]c(SCC(=O)Nc2ccccc2[N+](=O)[O-])n1	-2%	?	3%	-4%	-33
Cc1cccc(CNc2nc(-c3c(C)noc3C)nc3ccccc23)c1	·	-16%	·	-16%	·
Cc1csc(NC(=O)C2CCN(S(=O)(=O)c3cccs3)CC2)n1	1%	-4%	2%	-1%	?
COc1ccc(-n2cc3ccc([N+](=O)[O-])cc3n2)cc1	1%	?	-1%	4%	-96*
COc1ccc(OCc2cc(C(=O)N(Cc3nccn3C)C(C)C)no2)c2ccccc12	3%	·	0%	·	93
CCc1cc2c(=O)c(-c3cscn3)coc2cc1O	-3%	·	-7%	-7%	125
NC1=NC(=Nc2cccc(S(N)(=O)=O)c2)c2ccccc21	2%	·	-1%	·	-14
CC(C)[C@H](NC(=O)[C@H]1N2C(=O)c3ccccc3C2SC1(C)C)C(=O)NCc1ccco1 (stereo not given in full)	0%	·	-4%	·	+
COc1cccc(NC(=O)C(Cc2ccccc2)NS(=O)(=O)c2ccc3c(c2)c(=O)n(C)c(=O)n3C)c1 (stereo not given)	3%	i	·	-4%	-4
Oc1ccc(CCc2n[nH]c(=S)n2-c2ccc(F)cc2)cc1	?	·	7.9µM*	·	?
CN1CCC(=C2c3ccccc3CCc3sccc32)CC1	2%	?	1%	-29%	·
N#Cc1cccc(NC(=O)c2cc(C3CCCCN3C(=O)c3ccccc3)on2)c1 (stereo not given)	3%	3%	·	-5%	?
CCc1ccc(S(=O)(=O)/N=C2\C=CC(=O)c3ccccc32)cc1	·	·	-15%	·	·
SMILES	TbPYK inhibitor	VACV mCherry inh	LmPK inhibitor	Vaccinia Venus	HCMV inh
Cc1cc(C(=O)CSc2nnc(-c3ccco3)o2)c(C)n1C	-15%	?	·	-15%	-16
CNc1ncnc2c1ncn2[C@H]1CN(Cc2ccco2)C[C@@H](CO)O1	-1%	i	·	-10%	-26
N#C/C(=C\c1ccc(OCc2ccc(Br)cc2)cc1)C(=O)Nc1cccc(C(=O)O)c1	1%	1%	-2%	9%	13
CC1CCCN(c2ccc(C(=O)Nc3ccc4c(c3)OCO4)cc2[N+](=O)[O-])C1 (stereo not given)	5%	-12%	2%	?	?
Cc1c(/C(O)=C2\C(=O)C(=O)N(CCCN(C)C)C2c2ccncc2)cnn1-c1ccccc1 (stereo not given)	·	·	3%	·	·
O=C(CC1C(=O)NCCN1Cc1ccccn1)NCCc1ccccc1F (stereo not given)	9%	i	-3%	-6%	?
Cc1cnc(C(=O)Nc2cccc3cccnc23)cn1	-6%	?	-5%	?	-89*
CC1=CC(=O)C(C(C)C)=C/C1=C(\c1cc(C(C)C)c(OP(=O)(O)O)cc1C)c1ccccc1C(=O)O	-5%	-21%	-8%	?	-98*
CCOC(=O)C1CCN(C2=NC(=O)/C(=C/c3ccc(Cl)cc3)S2)CC1	-4%	-21%	7%	-17%	-10
COc1cccc(N2CCN(c3nc(-c4ccccc4C)cc(=O)[nH]3)CC2)c1	0%	·	0%	·	-98*
NC(c1csc(Nc2ccccn2)n1)C1CCCCC1 (stereo not given)	-2%	4%	·	-4%	22
Cc1ccc(NS(=O)(=O)c2ccc(C)c(NC(=O)c3ccc(S(=O)(=O)N4CCCCCC4)cc3)c2)c(C)c1	-7%	-15%	·	?	-64*
Cc1ccc(N(CC(=O)Nc2cc(C)cc(C)c2)S(=O)(=O)c2c(C)noc2C)cc1	1%	15%[7.34 µM]	-5%	0%[7.34 µM]	-85*
COc1ccc(NC(=O)CCCN2C(=O)/C(=C\c3ccco3)SC2=S)cc1	-19%	?	-4%	-30%	-101*
Cc1c(NC(=O)COC(=O)c2cc(-c3ccc(-c4ccccc4)cc3)nc3ccccc23)c(=O)n(-c2ccccc2)n1C	-6%	?	4%	18%	-97*
NS(=O)(=O)c1ccc(CCN2C(=O)/C(=C\c3ccc(Cl)cc3)SC2=S)cc1	4%	i	1%	-5%	-101*
O=C(COc1ccc(F)c(Cl)c1)N1CCCCCCC1	3%	-4%	4%	-7%	6
CC(=NNC(=S)SCc1ccccc1)c1ccccn1	-10%	10µM*	·	?	-97*
Cc1c(C(=O)N/N=C/c2c(O)ccc3ccccc23)nnn1-c1nonc1N	-2%	-24%	-6%	13%	-98*
O=C(Nc1ccccc1)c1ccc(Nc2c([N+](=O)[O-])cc([N+](=O)[O-])c3ccccc23)cc1	-10%	?	2%	?	-74*
COc1ccc(N(C(=O)C2CCCCC2)S(=O)(=O)c2cccc3cccnc23)cc1	-5%	-23%	2%	0%	-38
Cc1ccc(-c2nc3c(c(=O)[nH]c(=O)n3CC(C)C)n2CC(C)C)cc1[N+](=O)[O-]	-3%	i	-2%	-7%	-62*
COc1cc(-c2nc(-c3ccccc3)c(-c3ccc(Br)cc3)[nH]2)cc(OC)c1O	-1%	-19%	·	-13%	3
Cc1cc(NCc2ccccn2)n2ncc(-c3ccccc3)c2n1	2%	-28%	3%	-25%	-66*
COc1ccc(-c2cc(C(F)(F)F)nc(SCCC(=O)Nc3cccc(OC)c3)n2)cc1	-5%	-15%	·	-12%	-31
Cc1ccc(-c2nnc(Nc3ccc(O)cc3)c3ccccc23)cc1S(=O)(=O)N1CCOCC1	1%	-21%	·	?	-88*

Source: PubChem BioAssay
